Compounds with a hit are over-represented: about 0.4% of the library has one in this group of screens.
GAA glycogen – alters human alpha-glucosidase cleavage of glycogen. Potency, µM (series often up to 76.4 µM), for inactives: at the top dose activity change, negative = inhibition, actives largely listed as inhibitors. recombinant GAA, glycogen substrate, Amplex Red glucose oxidase fluorescence. 0.38% of 300,000 active. P10253. AID 2100;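 further: potency means the concentration at half of the fitted maximal effect; 0% = full enzyme reaction and -100% = no-enzyme basal signal; the screen sought inhibitors and activators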
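Natural-substrate format: glycogen cleavage by 4 nM human enzyme, glucose read by Amplex Red coupling (Ex 573, Em 610 nm). Normalized to enzyme and no-enzyme controls.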
GLA inh pH 4.5 – blocks human alpha-galactosidase A at pH 4.5. P06280. purified enzyme, 4-MU-alpha-Gal fluorescence, pH 4.5. activity change, negative = inhibition, % at 105 µM. 230,000 tested, under 10 active;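 further: 0% = full activity with enzyme and -100% = basal without enzyme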
Target sequence (P06280 whole entry, looked up): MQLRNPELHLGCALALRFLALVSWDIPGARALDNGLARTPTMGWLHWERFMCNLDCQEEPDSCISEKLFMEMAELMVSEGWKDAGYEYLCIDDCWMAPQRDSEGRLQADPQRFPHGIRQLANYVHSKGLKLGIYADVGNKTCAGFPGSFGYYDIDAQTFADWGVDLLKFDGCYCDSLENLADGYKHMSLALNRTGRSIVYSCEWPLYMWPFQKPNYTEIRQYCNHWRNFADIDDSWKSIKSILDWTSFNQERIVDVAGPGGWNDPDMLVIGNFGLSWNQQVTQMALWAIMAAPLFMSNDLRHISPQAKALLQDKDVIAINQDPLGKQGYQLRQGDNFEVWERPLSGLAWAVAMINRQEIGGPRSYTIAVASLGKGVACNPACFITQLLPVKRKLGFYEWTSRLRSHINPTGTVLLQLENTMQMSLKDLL
aGal spleen mod – alpha-galactosidase A (human) modulation. P06280. human spleen homogenate, 4MU-alpha-Gal fluorescence, 40 min. Potency, µM (titrated, usually from 80 µM), for the others: at the top dose activity change, negative = inhibition, hits mostly inhibitors. 0.008% of 240,000 active;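 further: potency means the concentration at half of the fitted maximal effect; 0% = enzyme with vehicle and -100% = no enzyme basal signal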
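Human spleen homogenate (1 ug) as enzyme source, 4-methylumbelliferyl-alpha-D-galactopyranoside 1 mM final, citrate/phosphate pH 5.0 with 0.01% Tween-20. Compounds 40 min at 37C, NaOH/glycine stop; fluorescence Ex 365/Em 440, Hill-fit AC50.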
GAA spleen mod – lysosomal alpha-glucosidase (human) modulation; P10253; human spleen homogenate, 4-MU-alpha-glucoside fluorescence; Potency, µM (highest dose often 79.9 µM), inactives show at the top dose activity change, negative = inhibition, most hits filed as inhibitors; 0.006% of 240,000 active;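 further: potency means the concentration at half of the fitted maximal effect; 0% = enzyme with vehicle and -100% = no enzyme basal signal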
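Compounds were titrated against alpha-glucosidase in spleen homogenate at pH 5.0, with 1 mM 4-methylumbelliferyl substrate for 40 min at 37 C. Reactions were quenched with pH 10 NaOH/glycine and fluorescence measured.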
GAA inh – inhibitors of human lysosomal alpha-glucosidase; P10253; purified human GAA, 4-MU-alpha-glucoside fluorescence; Potency, µM (series often up to 76.9 µM), for the others: top-dose activity change, negative = inhibition, actives largely listed as inhibitors; 0.005% of 200,000 active;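 further: potency means the concentration at half of the fitted maximal effect; plate controls were uninhibited enzyme wells for no effect and no-enzyme background for full effect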
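qHTS format, compound range up to 77 uM. Human lysosomal enzyme at 4 nM, 400 uM 4-MU glucoside substrate, pH 5.0, 20 min room temperature; fluorescence after alkaline stop gives activity normalized to controls.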
* = called active by the depositor; ? = inconclusive; / = no result shown; [ ] = another dose, or the depositor's remark. The call rests on the fitted dose curve; in most records, active means well fitted curve in the direction sought with a large enough effect; inconclusive means small, poorly fitted or top-dose-only effect, or another doubt; inactive means no such curve, though single readings can be large; an effect the other way counts as inactive or inconclusive.

SMILES | GAA glycogen | GLA inh pH 4.5 | aGal spleen mod | GAA spleen mod | GAA inh
Cc1ccc(C(=O)NNc2c3ccccc3nc3ccccc23)cc1 | ? | 29 | 0% | 6% | /
N#Cc1c(/N=C/C=C/c2ccccc2)sc2c1CCCC2 | 12µM* | ? | -3% | -20% | 2%
O=c1c(O)c(-c2ccc(O)cc2O)oc2cc(O)cc(O)c12 | 3.2µM* | 0 | -1% | -11% | 0%[15.4 µM]
O=C1NN(c2ccc(Br)cc2)C(=O)/C1=C\c1ccc(O)cc1O | 8.9µM* | / | / | / | /
O=C(NNc1ccc(C2CCCCC2)cc1)C(O)(c1ccccc1)c1cccs1 (stereo not given) | 20µM* | -9 | 6% | -15% | -14%
C=CCn1cc(/C=N/Nc2nc3ccccc3[nH]2)c2ccccc21 | 28µM* | 2 | 1% | -5% | -8%
COc1ccccc1C1=Nn2c(nnc2-c2ccccc2O)SC1 | / | / | 7% | 6% | /
CCc1ccc(O)c(N=Cc2ccccc2O)c1 | 11µM* | -13 | -2% | -4% | -3%
O=C1NCCCC2c3c(cc(Br)c(O)c3Br)OC12N1CCOCC1 (stereo not given) | -14% | 7 | 9% | -1% | -1%
CC(=O)/C(=N/Nc1cccc(C)c1)N1CCOCC1 | 18µM* | 2 | -1% | -2% | 0%
Cc1ccc(NC(=S)NNc2ccc([N+](=O)[O-])cc2S(=O)(=O)Nc2ccccc2C(=O)O)cc1C | 22µM* | -2 | -2% | 1% | 0%
O=C(CN1CCN(c2ccccc2)CC1)NCc1ccc(F)cc1 | -1% | / | / | / | /
Cc1ccc(Nc2c(-c3ccc(N4CCOCC4)cc3)nc3ncccn23)c(C)c1 | 32µM* | -1 | 0% | 4% | 3%
CCOC(=O)NC1(NCc2ccccc2)Oc2ccccc2O1 | 16µM* | -4 | 5% | 1% | 4%
N#C/C(=C\c1cc(Cl)c(OCc2ccc(Cl)cc2)c(Cl)c1)C(N)=O | 1% | -9 | -3% | 1% | /
CCCCCCCCCCCCCCCCCCCCCCCCCCCCCC | / | / | -24% | 0% | /
CCCN1CCCc2cc(CN(CCCN3CCOCC3)C(=O)Nc3ccc(OCC)cc3)ccc21 | 3.5µM* | -7 | -6% | 0% | ?
CCN(CC)CCNC(=O)CCCCn1c(=S)[nH]c2c([nH]c3ccc(OC)cc32)c1=O | 25µM* | -16 | 8% | 6% | -10%
O=c1nc2ccccc2c2n1CC(CN1CCN(c3ccccc3)CC1)N2 (stereo not given) | / | / | -1% | 8% | /
COc1ccc(S(=O)(=O)Nc2cc(C(C)C)c(O)cc2C)cc1 | 20µM* | -6 | -1% | -2% | -9%
COC(=O)c1[nH]c2cc(OC)c(OC)cc2c1NC(=O)Oc1ccccc1 | 35µM* | -2 | 4% | -3% | ?
COc1ccc(C(=O)C2CCCN(C3Cc4ccccc4C3)C2)cc1OC (stereo not given) | 16µM* | 2 | 14% | -1% | ?
COC(=O)c1cc(=O)c(O)c2c(O)c(O)ccc2c1 | / | -1 | 4% | 1% | /
COC(=O)c1ccc(CSc2cc(C)c3cccc(C)c3n2)o1 | 3% | 15 | 35µM* | ? | 3%
Cc1ccc(-c2[nH]c(=O)n3ccncc23)s1 | 40µM* | -8 | 9% | 1% | -7%
SMILES | GAA glycogen | GLA inh pH 4.5 | aGal spleen mod | GAA spleen mod | GAA inh
C1CCCNCC1 | / | / | -2% | 2% | /
CC[C@H](C)[C@H](NC(=O)[C@H](CCCNC(=N)N)NC(=O)[C@@H](NC(=O)[C@H](CCCNC(=N)N)NC(=O)[C@H](CCCCN)NC(=O)[C@H](CCCNC(=N)N)NC(=O)[C@@H](NC(=O)[C@H](CC(N)=O)NC(=O)[C@@H](N)CS)[C@@H](C)O)[C@@H](C)CC)C(=O)N[C@@H](CCC(N)=O)C(=O)N[C@@H](CCCNC(=N)N)C(=O)NCC(=O)N1CCC[C@H]1C(=O)NCC(=O)N[C@@H](CCCNC(=N)N)C(=O)N[C@@H](C)C(=O)N[C@@H](Cc1ccccc1)C(=O)N[C@H](C(=O)N[C@H](C(=O)N[C@H](C(=O)NCC(=O)N[C@@H](CCCCN)C(=O)O)[C@@H](C)CC)[C@@H](C)O)C(C)C | / | / | -3% | 4% | /
COCCn1c(NC(=S)NC(=O)C2CC2)cc(=O)[nH]c1=O | 31µM* | 10 | 4% | 7% | 6%
Fc1ccc(CNc2ccc(N3CCN(Cc4ccccc4)CC3)cc2)cc1 | 8.9µM* | / | / | / | /
Cc1ccc(CNc2ccc(N3CCOCC3)cc2)s1 | 28µM* | 5 | 0% | -3% | -3%
CC(=O)OCC1=C[C@H]2[C@@H]3C(C)(C)[C@]3(OC(C)=O)C[C@@H](C)[C@]2(O)[C@@H]2C=C(C)C(=O)[C@@]2(O)C1 | / | / | -10% | 0% | /
Cc1cccc(N2C(=O)C(Cl)=C(Nc3c(C)n(C)n(-c4ccccc4)c3=O)C2=O)c1C | ? | -8 | -26% | -11% | 1%
CC(O)c1cccc2cc(C(O)CNC(C)(C)C)oc12 (stereo not given) | / | / | 8% | 3% | /
CC(=O)NCCCC[C@H](NC(=O)OC(C)(C)C)C(=O)Nc1ccc2c(C(F)(F)F)cc(=O)oc2c1 | / | / | 26% | 8% | /
CN(C)c1ccc(N2C(=O)CC(Nc3ccc(N4CCOCC4)cc3)C2=O)cc1 (stereo not given) | ? | -10 | -4% | -2% | 0%
Cn1cnc([N+](=O)[O-])c1Nc1ccc(O)cc1 | 28µM* | -8 | 3% | -9% | ?
COc1ccc(NCc2ccc(OC)c(Cn3ccnc3)c2)c(OC)c1 | 7µM* | / | / | / | /
Cc1cc(SCC(=O)N/N=C/c2ccc(O)c(O)c2)c(C)cc1Br | 18µM* | 0 | -11% | -1% | -4%
CCOc1ccc(NC(=O)N(CCN2CCOCC2)Cc2ccc3c(c2)CCCN3CC)cc1 | 8.9µM* | 8 | 17% | -14% | 0%
CCNC(=S)NNc1nc(N2CCOCC2)nc(N2CCOCC2)n1 | ? | 4 | 0% | -1% | 4%
N[C@@H](COC(c1cccc(F)c1)c1ccccc1OCc1ccccc1)C(=O)O (stereo not given in full) | / | / | 3% | 0% | /
O=C1c2c(O)cc(O)cc2O[C@H](c2ccc(O)c(O)c2)[C@H]1O | ? | 5 | -12% | -11% | 0%[15.4 µM]
CC1=CC(=O)C2=C(C)CC[C@H]3[C@H](C)C(=O)O[C@@H]3C12 (stereo not given in full) | / | / | 5% | -5% | /
Nc1ccc(O)cc1C(=O)OCC(=O)C12CC3CC(CC(C3)C1)C2 | 16µM* | 2 | 6% | -7% | ?
